The list is not random: actives were taken first. Their share in the collection is about 2.5%.
CCT modulator: cytosolic chaperonin activity modulation. activity change, % (no concentration beside the values), hits read low. AID 651819. hit rate 0.3% among 360,000. purified chaperonin ATPase assay, HTRF ADP detection, 30 min; in the data active = activity change below about -30%; also: % is scaled to controls: 0 for no effect and ±100 for the full control effect
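First, chaperonin was dispensed at 40 nM or 20 nM final depending on batch activity. Next, compounds were pinned at 76 uM and ATP added at 10 uM. After 30 min at 37 °C, ADP detection reagents ran 30 min at ambient temperature.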
TDP43 rescue: rescues yeast growth from TDP-43 toxicity. AID 652104. TDP-43 expressing yeast growth rescue, BacTiter-Glo, 24 h. hit rate 1.8% among 410,000. Potency, µM (top dose mostly 46.1 µM), inactives show top-dose growth rescue (activation), hits mostly activators; also: potency is read from the fitted curve at half-maximal effect; % of control where 0% means no effect; nearly all actives have a fitted effect of over 50% in size
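Galactose-induced TDP-43 yeast, OD600=0.02, compound pinned; 24 hr, 30 deg C; BacTiter-Glo luminescence for growth. Inhibitors of TDP-43 toxicity read as activators.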
Akt phos inh: blocks phosphorylation of Akt; Neuro2A IGF-stimulated pAkt S473 HTRF, 20 min; active compounds read low; activity change, % for hits at 50 µM; hit rate 0.32% among 360,000; AID 651550; in the data active = activity change below about -80%; inconclusive = mostly about -51% to -80%; also: % is scaled to controls: 0 for no effect and ±100 for the full control effect
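Single-point screen (50 µM final compound) in Neuro2A cells stimulated 20 min with 6 nM IGF at 37 deg C. After lysis, Ser473-phosphorylated Akt read by HTRF (ex 330 nm, em 615/665 nm) as the 665/615 ratio.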
Mito fusion act: mitochondrial division inhibition or fusion activation; S. cerevisiae fusion-defective mutant growth rescue, CellTiterGlo 48 h; Potency, µM (top dose mostly 46.1 µM), for the others: at the top dose growth rescue (activation), actives largely listed as activators; hit rate 0.23% among 320,000; also: potency is read from the fitted curve at half-maximal effect; % of control where 0% means no effect; nearly all actives have a fitted effect of over 45% in size
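Read-out: ATP-based luminescence (CellTiterGlo, 10 min ambient) reporting growth of fusion-defective ts yeast after 48 hours at 37C on glycerol/ethanol YPEG medium in the presence of compound.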
aSyn rescue: inhibitors of alpha-synuclein toxicity in yeast; hit rate 0.14% among 370,000; Yeast expressing alpha-synuclein, growth rescue, BacTiter-Glo, 24 h; Potency, µM (top dose mostly 46.1 µM), inactives show top-dose growth rescue (activation), most hits filed as activators; also: potency is read from the fitted curve at half-maximal effect; % of control where 0% means no effect; nearly all actives have a fitted effect of over 65% in size
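Readout is rescue of growth in alpha-synuclein-expressing yeast, so inhibitors of toxicity appear as activators. Growth after 24 hr at 30 deg C in galactose medium is quantified by luminescence.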
Anesthetic bind: binds horse apoferritin like a general anesthetic | P02791 | apoferritin/1-aminoanthracene competitive binding, fluorescence | Potency, µM (series often up to 77.5 µM), for inactives: top-dose activity change, negative = displacement, usual class: inhibitors | hit rate 0.074% among 350,000 | AID 485281; also: potency is read from the fitted curve at half-maximal effect; % is scaled to controls: 0 for no effect and ±100 for the full control effect; nearly all actives have a fitted effect of over 20% in size
Target sequence (P02791 2-175 limits assumed): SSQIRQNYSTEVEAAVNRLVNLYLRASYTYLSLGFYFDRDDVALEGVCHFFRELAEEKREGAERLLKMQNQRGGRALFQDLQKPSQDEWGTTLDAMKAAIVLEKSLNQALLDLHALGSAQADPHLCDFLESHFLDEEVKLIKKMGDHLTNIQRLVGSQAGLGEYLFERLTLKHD
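Steps: apoferritin (10 uM) was premixed with half-saturated 1-AMA in PBS, compounds were pin-transferred, plates stood 10 min at room temperature, fluorescence was read at 380/535 nm, and curves were fitted with a Hill equation.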
* = called active by the depositor; [ ] = remark or other dose. Unless noted, calls follow the shape of the dose curve; as a rule, active = well fitted curve in the direction sought with a large enough effect; inconclusive = small, poorly fitted or top-dose-only effect, or another doubt; inactive = no such curve, though single readings can be large; an effect the other way counts as inactive or inconclusive.

For COc1ccc2c(c1)C=C/C2=C/c1ccc(N(C)C)cc1 the results were aSyn rescue -8%.
O=C(c1ccc(F)cc1)C1CCN(C(=S)Nc2ccc(F)cc2)CC1 was read as CCT modulator -2, TDP43 rescue 22µM*, Akt phos inh inactive, Mito fusion act -3%, aSyn rescue 12% and Anesthetic bind -11%.
O=C1C(Br)=Cc2cccc3cccc1c23 was read as CCT modulator -3, TDP43 rescue 14µM*, Akt phos inh inactive, Mito fusion act -16%, aSyn rescue 0% and Anesthetic bind 64%.
Screening Cc1nnc(SCC(=O)Nc2ccc(OC(F)F)c(Cl)c2)n(N)c1=O returned CCT modulator -40*, TDP43 rescue 2%, Akt phos inh inactive and aSyn rescue 8%[1.84 µM].
N[C@@H](COC(c1cccc(F)c1)c1ccccc1OCc1ccccc1)C(=O)O (stereo partly drawn) was read as Anesthetic bind -6%.
CN(C)c1ccc(/C=C/c2c([N+](=O)[O-])c(=O)n(C)c(=O)n2C)cc1 was read as CCT modulator -1, TDP43 rescue 3%, Akt phos inh inactive, Mito fusion act -7%, aSyn rescue -7% and Anesthetic bind 7%.
For O=c1onc2cnc3ccccc3n12 the results were Mito fusion act 9.2µM* and aSyn rescue -8%.
For O=S(=O)(c1ccccc1Cl)N1CCCC1c1nc(-c2ccccc2Cl)no1 (stereo not drawn) the results were CCT modulator -1, TDP43 rescue 14µM*, Akt phos inh inactive, Mito fusion act 0%, aSyn rescue 16% and Anesthetic bind 13%.
`Cc1ccc(-c2ccc(=O)n(CC(=O)NCc3ccco3)n2)cc1` gave CCT modulator 0, TDP43 rescue -16%, Akt phos inh inactive, Mito fusion act 0%, aSyn rescue -1% and Anesthetic bind 8.9µM*.
N#CC1c2ccccc2-c2ccccc2N1C(=O)c1ccccc1 (stereo not drawn) was read as CCT modulator -3, TDP43 rescue 28µM*, Akt phos inh inactive and aSyn rescue 22µM*.
Cc1ccccc1C(=O)Nc1ccc(Br)cn1 was read as CCT modulator 1, TDP43 rescue -3%, Akt phos inh inactive, Mito fusion act 6%, aSyn rescue -2% and Anesthetic bind -15%.
Screening CCn1c(COc2ccc(C)cc2)nnc1SCC(=O)Nc1ccc2c(c1)OCCO2 returned CCT modulator 1, TDP43 rescue 9%, Akt phos inh -108%*, Mito fusion act -6%, aSyn rescue 6% and Anesthetic bind -14%.
COC(=O)c1ccc(/C=N/OCC(=O)NCc2ccc(F)cc2)cc1 was read as CCT modulator -1, TDP43 rescue 32µM*, Akt phos inh inactive, Mito fusion act 12%, aSyn rescue 0% and Anesthetic bind inconclusive.
`COc1cc(NS(=O)(=O)c2ccc(NC(=O)COc3ccccc3Cl)cc2)nc(OC)n1` gave CCT modulator 3, TDP43 rescue 15%, Akt phos inh -125%*, Mito fusion act 0%, aSyn rescue 14% and Anesthetic bind -5%.
`COc1ccc([C@H]2CC(=O)C=C(c3cccc(Br)c3)C2)cc1OC` gave CCT modulator -1, TDP43 rescue 35µM*, Akt phos inh inactive and aSyn rescue 15%.
Screening Cc1ccc(Nc2ccc(N3CCN(C(=O)c4cccc([N+](=O)[O-])c4)CC3)nn2)cc1 returned TDP43 rescue 26% and Anesthetic bind inconclusive.
For Cc1ccc(N2CC(C(=O)N3CCC4(CC3)CC(=O)c3ccccc3O4)CC2=O)cc1 (stereo not drawn) the results were CCT modulator 0, TDP43 rescue 5%, Akt phos inh inactive, Mito fusion act -2% and aSyn rescue 10%.
For CCCN1CNc2c(c(=O)[nH]c(=S)n2CCc2cccc(Cl)c2)C1 the results were aSyn rescue -6%.
For O=C1c2ccccc2N2C(=O)c3ccccc3C2N1Cc1ccccc1 (stereo not drawn) the results were CCT modulator -1, TDP43 rescue 26%, Akt phos inh inactive, Mito fusion act 6%, aSyn rescue -1% and Anesthetic bind -17%.
For COc1cc(Cl)c(S(=O)(=O)NCCc2c(C)[nH]c3c(C)cccc23)cc1Cl the results were TDP43 rescue -19%, aSyn rescue 4% and Anesthetic bind 3%.
Screening CCN1CCN(C(=O)NC(C(=O)NC2C(=O)N3C(C(=O)O)=C(CSc4nnnn4C)CSC23)c2ccc(O)cc2)C(=O)C1=O (stereo not drawn) returned Anesthetic bind -12%.
O=S(=O)(Nc1cc(Br)cc2cccnc12)c1cccc2ccccc12 was read as aSyn rescue 25µM*.
For CN(CCO)c1nc(-c2cccs2)nc2ccccc12 the results were aSyn rescue -6%.
`O=C(CCC(=O)c1cccs1)OCC(=O)c1ccc(F)cc1` gave CCT modulator 1, TDP43 rescue 22%, Akt phos inh inactive and aSyn rescue 2%.
Screening COC(=O)[C@@H](c1ccccc1Cl)N1CCc2sccc2C1 returned Anesthetic bind -14%.
